± gives the standard deviation of the averaged measurements.
How the values were obtained:
Test in all cases: promoter activity interaction Z-score (Lux/OD deviation from empty-vector control); higher = stronger promoter induction by the compound
[1] = test system: E. coli BW25113 acrABp lux reporter
Procedure, shortened: (§1)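 E. coli BW25113 (wild type or marA, soxS or rob deletion) carrying low-copy luxCDABE promoter reporters grew in 40 µl LB Lennox in 384-well plates at 37°C. Each compound was tested at four 1:2 dilutions in biological duplicates. OD600 and luminescence were read every 30 min for 12 h. Areas were taken over 0–8 h (wild type) or 1–9 h (mutants), and wells below 10% of median growth area were removed. The score is the Z-transformed residual of growth-normalised luminescence fitted against the empty-vector control.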

[2] = test system: E. coli BW25113 marRABp lux reporter
Procedure, shortened: as §1

[3] = test system: E. coli BW25113 micFp lux reporter
Procedure, shortened: as §1

[4] = test system: E. coli BW25113 ompFp lux reporter
Procedure, shortened: as §1

[5] = test system: E. coli BW25113 robp lux reporter
Procedure, shortened: as §1

[6] = test system: E. coli BW25113 soxSp lux reporter
Procedure, shortened: as §1

[7] = test system: E. coli BW25113 tolCp lux reporter
Procedure, shortened: as §1

[8] = 0.073 µg/ml, genetic background: wild type
[9] = 0.073 µg/ml, genetic background: ΔmarA
[10] = 0.073 µg/ml, genetic background: Δrob
[11] = 0.073 µg/ml, genetic background: ΔsoxS
[12] = 0.15 µg/ml, genetic background: wild type
[13] = 0.15 µg/ml, genetic background: ΔmarA
[14] = 0.15 µg/ml, genetic background: Δrob
[15] = 0.15 µg/ml, genetic background: ΔsoxS
[16] = 0.29 µg/ml, genetic background: wild type
[17] = 0.29 µg/ml, genetic background: ΔmarA
[18] = 0.29 µg/ml, genetic background: Δrob
[19] = 0.29 µg/ml, genetic background: ΔsoxS
[20] = 0.58 µg/ml, genetic background: wild type
[21] = 0.58 µg/ml, genetic background: ΔmarA
[22] = 0.58 µg/ml, genetic background: Δrob
[23] = 0.58 µg/ml, genetic background: ΔsoxS

COc1cc(Cc2cnc(N)nc2N)cc(OC)c1OC [Trimethoprim]
promoter activity interaction Z-score [1, 8]: 0.0131 ± 0.34
promoter activity interaction Z-score [1, 9]: -0.307 ± 0.0077
promoter activity interaction Z-score [1, 10]: -0.0611 ± 0.045
promoter activity interaction Z-score [1, 11]: -0.429 ± 0.0073
promoter activity interaction Z-score [1, 12]: 0.297 ± 0.54
promoter activity interaction Z-score [1, 13]: 1.43 ± 0.76
promoter activity interaction Z-score [1, 14]: 0.162 ± 0.041
promoter activity interaction Z-score [1, 15]: -0.000323 ± 0.14
promoter activity interaction Z-score [1, 16]: 0.6 ± 0.73
promoter activity interaction Z-score [1, 17]: -0.763 ± 0.81
promoter activity interaction Z-score [1, 18]: 0.526 ± 0.19
promoter activity interaction Z-score [1, 19]: 0.701 ± 0.81
promoter activity interaction Z-score [1, 20]: 0.577 ± 0.46
promoter activity interaction Z-score [1, 21]: -0.476 ± 0.038
promoter activity interaction Z-score [1, 22]: 1.39 ± 0.35
promoter activity interaction Z-score [1, 23]: 0.448 ± 0.78
promoter activity interaction Z-score [2, 8]: -0.00717 ± 0.14
promoter activity interaction Z-score [2, 9]: 0.354 ± 0.26
promoter activity interaction Z-score [2, 10]: 0.118 ± 0.14
promoter activity interaction Z-score [2, 11]: 0.299 ± 0.38
promoter activity interaction Z-score [2, 12]: 1.11 ± 0.81
promoter activity interaction Z-score [2, 13]: 1.71 ± 0.26
promoter activity interaction Z-score [2, 14]: 0.43 ± 0.16
promoter activity interaction Z-score [2, 15]: 0.811 ± 0.45
promoter activity interaction Z-score [2, 16]: 0.921 ± 0.63
promoter activity interaction Z-score [2, 17]: 1.36 ± 0.27
promoter activity interaction Z-score [2, 18]: 0.367 ± 0.12
promoter activity interaction Z-score [2, 19]: 0.729 ± 0.19
promoter activity interaction Z-score [2, 20]: 0.146 ± 0.067
promoter activity interaction Z-score [2, 21]: 0.423 ± 0.12
promoter activity interaction Z-score [2, 22]: 0.143 ± 0.17
promoter activity interaction Z-score [2, 23]: 0.484 ± 0.068
promoter activity interaction Z-score [3, 8]: 0.711 ± 0.12
promoter activity interaction Z-score [3, 9]: 0.728 ± 0.027
promoter activity interaction Z-score [3, 10]: 0.665 ± 0.28
promoter activity interaction Z-score [3, 11]: 0.533 ± 0.23
promoter activity interaction Z-score [3, 12]: 1.86 ± 0.14
promoter activity interaction Z-score [3, 13]: 1.1 ± 0.14
promoter activity interaction Z-score [3, 14]: 1.29 ± 0.44
promoter activity interaction Z-score [3, 15]: 0.842 ± 0.36
promoter activity interaction Z-score [3, 16]: 2.75 ± 0.96
promoter activity interaction Z-score [3, 17]: 1.9 ± 0.074
promoter activity interaction Z-score [3, 18]: 2.28 ± 0.79
promoter activity interaction Z-score [3, 19]: 1.33 ± 0.41
promoter activity interaction Z-score [3, 20]: 0.997 ± 0.95
promoter activity interaction Z-score [3, 21]: 0.388 ± 0.61
promoter activity interaction Z-score [3, 22]: 1.15 ± 0.38
promoter activity interaction Z-score [3, 23]: 0.825 ± 0.16
promoter activity interaction Z-score [4, 8]: -0.322 ± 0.3
promoter activity interaction Z-score [4, 9]: -1.17 ± 0.5
promoter activity interaction Z-score [4, 10]: -0.297 ± 0.54
promoter activity interaction Z-score [4, 11]: -0.129 ± 0.65
promoter activity interaction Z-score [4, 12]: 0.109 ± 0.39
promoter activity interaction Z-score [4, 13]: -0.477 ± 0.78
promoter activity interaction Z-score [4, 14]: 0.244 ± 0.7
promoter activity interaction Z-score [4, 15]: 0.51 ± 0.81
promoter activity interaction Z-score [4, 16]: 0.0831 ± 0.67
promoter activity interaction Z-score [4, 17]: -1.9 ± 0.61
promoter activity interaction Z-score [4, 18]: -0.0302 ± 1
promoter activity interaction Z-score [4, 19]: 0.395 ± 1.3
promoter activity interaction Z-score [4, 20]: -0.896 ± 0.32
promoter activity interaction Z-score [4, 21]: -0.897 ± 0.46
promoter activity interaction Z-score [4, 22]: 0.0886 ± 0.83
promoter activity interaction Z-score [4, 23]: -1.15 ± 0.39
promoter activity interaction Z-score [5, 8]: 0.791 ± 0.3
promoter activity interaction Z-score [5, 9]: 0.875 ± 0.23
promoter activity interaction Z-score [5, 10]: 2.11 ± 0.058
promoter activity interaction Z-score [5, 11]: 0.238 ± 1.1
promoter activity interaction Z-score [5, 12]: 3.64 ± 0.82
promoter activity interaction Z-score [5, 13]: 3.37 ± 0.44
promoter activity interaction Z-score [5, 14]: 4.81 ± 0.7
promoter activity interaction Z-score [5, 15]: 2.16 ± 0.27
promoter activity interaction Z-score [5, 16]: 7.43 ± 2.3
promoter activity interaction Z-score [5, 17]: 5.16 ± 0.16
promoter activity interaction Z-score [5, 18]: 8.88 ± 0.31
promoter activity interaction Z-score [5, 19]: 5.55 ± 0.44
promoter activity interaction Z-score [5, 20]: 3.89 ± 0.063
promoter activity interaction Z-score [5, 21]: 4.6 ± 5.3
promoter activity interaction Z-score [5, 22]: 3.21 ± 0.23
promoter activity interaction Z-score [5, 23]: 2.01 ± 1.6
promoter activity interaction Z-score [6, 8]: -0.0844 ± 0.22
promoter activity interaction Z-score [6, 9]: 0.118 ± 0.2
promoter activity interaction Z-score [6, 10]: 0.163 ± 0.18
promoter activity interaction Z-score [6, 11]: -0.116 ± 0.24
promoter activity interaction Z-score [6, 12]: 0.261 ± 0.11
promoter activity interaction Z-score [6, 13]: 0.204 ± 0.1
promoter activity interaction Z-score [6, 14]: 0.486 ± 0.39
promoter activity interaction Z-score [6, 15]: 0.169 ± 0.29
promoter activity interaction Z-score [6, 16]: 0.521 ± 0.032
promoter activity interaction Z-score [6, 17]: 0.796 ± 0.022
promoter activity interaction Z-score [6, 18]: 0.986 ± 0.72
promoter activity interaction Z-score [6, 19]: 0.663 ± 0.23
promoter activity interaction Z-score [6, 20]: 1.34 ± 0.14
promoter activity interaction Z-score [6, 21]: 2.96 ± 0.38
promoter activity interaction Z-score [6, 22]: 2.69 ± 1.1
promoter activity interaction Z-score [6, 23]: -0.0409 ± 0.74
promoter activity interaction Z-score [7, 8]: 0.67 ± 0.48
promoter activity interaction Z-score [7, 9]: -0.632 ± 0.36
promoter activity interaction Z-score [7, 10]: -0.116 ± 0.95
promoter activity interaction Z-score [7, 11]: -0.559 ± 0.21
promoter activity interaction Z-score [7, 12]: 0.553 ± 0.46
promoter activity interaction Z-score [7, 13]: -0.336 ± 0.28
promoter activity interaction Z-score [7, 14]: 0.749 ± 0.87
promoter activity interaction Z-score [7, 15]: 2.3 ± 2.1
promoter activity interaction Z-score [7, 16]: 1.84 ± 0.19
promoter activity interaction Z-score [7, 17]: 2.71 ± 0.84
promoter activity interaction Z-score [7, 18]: 1.92 ± 0.38
promoter activity interaction Z-score [7, 19]: 2.4 ± 1.6
promoter activity interaction Z-score [7, 20]: 1.85 ± 0.094
promoter activity interaction Z-score [7, 21]: 0.798 ± 2
promoter activity interaction Z-score [7, 22]: 1.4 ± 0.83
promoter activity interaction Z-score [7, 23]: 0.494 ± 0.71
